The full ranking holds about 110,000 compounds; the median of “z-score” is about -0.1, and the highest 2% start at about 2. Only a selection was taken, and the highest values are over-represented in it overall. The source made the active and inactive calls.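 Rule for the calls: active = z-score in the third read window above 3 or below -3; inactive = the rest.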

Metabotropic glutamate receptor 8 (Rattus norvegicus), sequence (P70579 whole entry, looked up): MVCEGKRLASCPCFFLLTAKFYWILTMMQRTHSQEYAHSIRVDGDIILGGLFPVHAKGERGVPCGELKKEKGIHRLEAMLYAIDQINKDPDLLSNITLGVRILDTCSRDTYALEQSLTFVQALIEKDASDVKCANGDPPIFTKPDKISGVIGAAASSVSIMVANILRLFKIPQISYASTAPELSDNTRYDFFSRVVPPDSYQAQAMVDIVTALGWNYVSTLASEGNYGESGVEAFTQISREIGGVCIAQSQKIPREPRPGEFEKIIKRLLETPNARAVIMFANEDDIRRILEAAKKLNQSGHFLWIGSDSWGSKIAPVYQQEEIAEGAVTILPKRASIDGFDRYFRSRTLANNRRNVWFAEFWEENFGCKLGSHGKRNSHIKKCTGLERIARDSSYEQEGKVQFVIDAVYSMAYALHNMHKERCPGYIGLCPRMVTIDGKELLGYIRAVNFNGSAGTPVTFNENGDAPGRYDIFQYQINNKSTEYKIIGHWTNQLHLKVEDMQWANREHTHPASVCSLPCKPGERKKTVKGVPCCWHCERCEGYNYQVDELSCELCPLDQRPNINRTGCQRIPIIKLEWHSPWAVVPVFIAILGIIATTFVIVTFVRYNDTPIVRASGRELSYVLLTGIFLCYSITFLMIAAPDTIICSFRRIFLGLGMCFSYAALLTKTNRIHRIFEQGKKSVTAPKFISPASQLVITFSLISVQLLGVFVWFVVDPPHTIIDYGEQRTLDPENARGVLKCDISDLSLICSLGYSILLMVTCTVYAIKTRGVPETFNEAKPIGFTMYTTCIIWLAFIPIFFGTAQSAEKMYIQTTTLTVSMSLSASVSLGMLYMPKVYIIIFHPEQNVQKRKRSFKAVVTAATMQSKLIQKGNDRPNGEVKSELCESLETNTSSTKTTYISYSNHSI

This assay concerns the target Metabotropic glutamate receptor 8 (Rattus norvegicus) (UniProt P70579). The assay can be described thus: rat mGluR8 modulators via GIRK flux, primary screen, cell-based, thallium flux, HTS (AID 488969). The conditions noted are these: HEK293 rat mGluR8, GIRK (G protein-gated inwardly rectifying potassium channel) thallium flux, FluoZin2; at 10 µM; stronger effect = higher value; submaximal glutamate (EC20) added with thallium.
Turning to `Cc1ccc(-c2nnn(CC(=O)NC3CCN(Cc4ccccc4)CC3)n2)cc1`, the z-score was 0.381.
The figure for `CSCCC(NS(=O)(=O)c1ccc2c(c1)oc(=O)n2C)C(=O)NC1CCCc2ccccc21` (configuration not stated) is 0.148; for `CCCCCNc1nc(NCCCO)c(C#N)c2c1CN(C)CC2` it is -0.528.
The value for `CCOCCn1c(CN(Cc2ccccc2)Cc2ccccc2)nc2c1c(=O)n(C)c(=O)n2C` was 0.389; that for `O=C(COc1cccnc1[N+](=O)[O-])Nc1cccc(S(=O)(=O)N2CCCCC2)c1` was -0.289; that for `Cc1ccc(-n2c(SCC(N)=O)nnc2-c2ccccn2)cc1C` was 0.0328.
The value for `COc1cc(C)c(NC(=S)Nc2ccc(Cl)c(Cl)c2)cc1OC` was 0.396; that for `CCOc1ccc2oc(-c3ccccc3)c(C(=O)N3CCN(CCO)CC3)c2c1` was -0.457.
The compound `COCCn1c(C)cc(C2=NNC(=Nc3ccccc3)SC2)c1C` came in with a z-score of -0.413.
`COc1ccc(C)cc1NC(=O)Nc1ccc(Br)cn1` displayed a z-score of 0.233.
Compound `CCNC(=S)NNC(=O)c1csc2c1CCCC2` showed a z-score of -0.209.
The value for `C=CCC(NCc1ccccc1)c1ccco1` (configuration not stated) was 2.42.
As for `Cc1ccc(-c2n[nH]c(=S)n2/N=C/c2cccn2C)cc1`, the z-score is 1.02.
`N#Cc1c(NC(=S)NC(=O)c2ccccc2)sc2c1CCC2` had a z-score of 0.849.
In turn, `O=C(CSc1cc(Cl)ccc1Cl)NCC1CCCO1` (configuration not stated) gave a z-score of -0.0958.
`COc1ccccc1NC(=O)c1ccc(COc2ccc3c(c2)CCC3)cc1` had a z-score of -0.228.
Compound `CC(C)(C)c1ccc(NC(=O)COC(=O)c2ccc([N+](=O)[O-])s2)cc1` returned a z-score of 2.01.
`Fc1cccc(/C=N/NC(=S)Nc2ccccc2Cl)c1`: the z-score is 11.2 (active).
The figure for `Cc1sc2ncnc(SCc3ccco3)c2c1C` is 3.43 (active); for `COc1ccccc1NC(=O)COc1ccc(C(F)(F)F)cc1[N+](=O)[O-]` it is 4.19 (active).
As to `C=CCc1cccc2cc(C(=O)N(C)C)c(=O)oc12`, the z-score was 0.176.
On to `CCCNC(=O)CCC(=O)Nc1ncc(-c2ccc(C)cc2)n1C`, for which the z-score is -0.382.
Turning to `CCCCn1c(=O)[nH]c(=O)c2c1ncn2Cc1ccco1`, the z-score came to -0.249.
Compound `Cc1ccc2cc(S(=O)(=O)NCCCC(=O)O)ccc2c1` had a z-score of -0.0725.
The compound `COc1ccc2nc(/N=C\N(C)C)sc2c1` gave a z-score of 0.401.
The figure for `CN(C#N)c1nc(Cl)nc(Nc2cccc(Cl)c2)n1` is -0.113.
Compound `CC(=O)Nc1ccc(S(=O)(=O)Nc2nnc(C(C)(C)C)s2)cc1` yielded a z-score of 0.307.
Compound `CCOc1ccccc1N1CCN(C(=O)C(F)(F)F)CC1` gave a z-score of -0.337.
`COc1ccc(/C=N/OCC(=O)N(Cc2ccc(OC)cc2)c2ccccc2C(=O)O)cc1` displayed a z-score of -0.615.
`O=C(COc1ccccc1)Nc1cccc2c1CCCC2` yielded a z-score of -0.151.
Turning to `CCCCNC(=O)Nc1ccccc1C(=O)NCc1ccco1`, the z-score is 0.486.
Consider `O=C(OC1CCCCC1=O)c1cccc(S(=O)(=O)NCc2ccccc2)c1` (configuration not stated), for which the z-score is -0.182.
The compound `Cc1ccc(-c2nn(CC(=O)Nc3cccnc3)c(=O)c3ccccc23)cc1` showed a z-score of -0.291.
The value for `COc1cc(-c2nc(-c3ccc(NC(=O)c4ccc5c(c4)OCO5)cc3)no2)cc(OC)c1OC` was 0.262; that for `CCOC(=O)C1CCN(C(=O)c2ccccc2Oc2ccccc2)CC1` was -0.386; that for `NC(=S)N=Nc1c(O)n(Cc2ccc(F)cc2)c2ccccc12` was 1.76.
`O=C(CN1C(=O)NC2(CCc3ccccc32)C1=O)Nc1ccc(N2CCOCC2)cc1` (configuration not stated) had a z-score of -0.205.
In the case of `O=C(NCc1cccs1)c1cc2c(s1)-c1ccccc1OC2`, the z-score was -0.399.
The value for `Cc1ccc(S(=O)(=O)N2CCC(C(=O)N3CCC(C(=O)NCC4CCCO4)CC3)CC2)cc1` (configuration not stated) was 0.137; that for `O=C1CS/C(=N\c2ccccn2)N1C1CCCCC1` was -0.393.
`C=C(C)C1CC=C(C)/C(=N/NC(=O)COc2ccccc2C)C1` (configuration not stated) displayed a z-score of 1.
On to `Cc1cccc(C(C)(C)C)c1OCCCCN1CCCC1`, for which the z-score was 2.48.
The value for `CC1=C(C(=O)OC(C)C)C(c2cccs2)C(C(=O)OC(C)C)=C(C)N1` was -0.281; that for `O=c1c2c(n3nnnc3n1Cc1ccccc1)-c1ccccc1CC21CCCC1` was 0.0259.
`O=C(NC(=S)Nc1ccc(N2CCOCC2)c(Cl)c1)C(c1ccccc1)c1ccccc1` had a z-score of 0.604.
Compound `CCCCC1CC(CSC(=N)N)OC1=O` (configuration not stated) registered a z-score of 0.732.
`O=C(NCc1ccccc1)C(=O)Nc1nc(C23CC4CC(CC(C4)C2)C3)cs1`: the z-score was 3.44 (active).
`O=c1c2c3c(sc2nc2n1CCCCC2)CCCCC3`: the z-score is 8.38 (active).
With `CCc1ccc2nc(NC(=O)CSCc3c(C)noc3C)sc2c1`, the z-score is -0.0333.
The compound `N#Cc1cc(C(=O)c2ccccc2OCC(=O)Nc2ccccc2Cl)cn(C2CCCCC2)c1=O` displayed a z-score of -0.433.
The compound `CCC(=C(c1ccc(OC)cc1)c1ccc(OC)cc1)c1cn(CC(O)CN2CCN(C)CC2)c2ccccc12` (configuration not stated) returned a z-score of 2.63.
As for `Cc1ccccc1NC(=O)NCC1CCCO1` (configuration not stated), the z-score is 0.73.
The figure for `O=C(NC(Nc1nc2ccccc2s1)(C(F)(F)F)C(F)(F)F)c1ccccc1` is -0.124.
`CC1CCN(CCCOc2ccc(OCc3ccccc3)cc2)CC1` displayed a z-score of 0.441.
For `CN(C)CCCNC(=O)COc1ccc(Br)cc1Cl`, the z-score is 0.032.
For `CCn1c(SCc2cccc(C)c2)nnc1-c1ccccc1`, the z-score came to -0.431.
Consider `COc1nc2ccccc2c(=O)n1OCC(C)C`, for which the z-score came to 0.0226.
The compound `CCCCNC(=O)/C=C/c1cccs1` returned a z-score of -0.364.
As to `CN(Cc1cccs1)C(=O)CCc1ccc(S(=O)(=O)N2CCOCC2)cc1`, the z-score was found to be 0.00198.
The figure for `CC1(C)CNC(=O)C=C(c2ccccc2)C1` is -0.176; for `CC(C)COC(=O)c1nnsc1NC(=O)Nc1ccccc1` it is 0.142; for `FC(F)(F)Oc1ccc(NC(=S)NCc2ccccc2)cc1` it is 3.23 (active).
The value for `CN(c1ccccc1C(=O)Nc1cccc(Cl)c1Cl)S(C)(=O)=O` was 0.0249; that for `COCCNC(=O)c1ccc(C(=O)C(=O)c2ccccc2)cc1` was -0.189; that for `CCCn1c(=N)n(CC(O)c2ccco2)c2ccccc21` (configuration not stated) was 0.907.
With `COc1cc(OC)cc(C(=O)NCc2nc(-c3ccccc3)no2)c1`, the z-score is -0.942.
Consider `Cc1cccc(Oc2nc(-c3ccccc3)cc(C)c2S(C)(=O)=O)c1C`, for which the z-score was found to be 0.102.
As to `CN1C(=O)NC(c2ccccc2)C2=C1CN(CCc1ccccc1)C2=O` (configuration not stated), the z-score is 0.0172.
Compound `O=C(CSc1nnc(CNC(=O)c2ccco2)o1)c1ccccc1` displayed a z-score of 0.135.
`COc1cccc(NC(=O)C(Sc2nnc3ccccn23)c2ccccc2)c1` (configuration not stated) gave a z-score of -0.184.
In turn, `Cc1sc2ncnc(N=Nc3c(O)[nH]c4ccccc34)c2c1C` came in with a z-score of -0.0288.
`Cc1ccc(Nc2nc(N)c([N+](=O)[O-])c(N3CCCC(C)C3)n2)cc1C` (configuration not stated) displayed a z-score of 2.26.
The figure for `CSc1ccccc1NC(=O)Nc1ccc(Cl)cc1` is 6.38 (active).
Consider `COC(=O)c1c(NS(=O)(=O)Cc2ccccc2)sc2c1CCCC2`, for which the z-score is 17 (active).
`CCCNC(=O)Cn1cnc2sc(C(=O)N3CCN(c4ccc(F)cc4)CC3)c(C)c2c1=O` registered a z-score of -0.159.
The compound `Cc1ccc2c(c1)C(=O)CCN2` displayed a z-score of 0.498.
The value for `C=C(C)COc1ccc(-c2[nH]ncc2-c2ccccc2OC)c(O)c1` was 0.603; that for `Fc1ccc(CSc2nc3ccccc3[nH]2)c2ccccc12` was 10.7 (active).
`COC(=O)/C(=C/c1cccnc1)NC(=O)c1ccccc1` yielded a z-score of -0.0328.
Compound `CC(=O)C1=C(C)NC(SCc2cccc3ccccc23)=C(C#N)C1c1ccco1` (configuration not stated) gave a z-score of 0.063.
The figure for `CN(C)/C=N/C(=S)Nc1ccc(Br)cc1F` is 1.46; for `C=CCc1c(C)nc(C)nc1N/N=C/c1ccccc1` it is -0.683; for `COc1ccc(-c2noc(-c3cc(Cl)ccc3Cl)n2)cc1OC` it is 3.41 (active).
The value for `c1nc(NCC2CCCO2)c2[nH]cnc2n1` (configuration not stated) was 0.26; that for `O=C(c1ccccc1F)N1CCN=C1SCc1cccnc1` was 0.643; that for `CC(C)c1nc(N2CCCC2)c(C#N)c2c1CCCC2` was 0.908.
The compound `CCCCNC(=S)N/N=C/c1cc(C)ccc1C` displayed a z-score of 1.48.
For `OC1(c2ccc(OC(F)F)cc2)CSC(=Nc2cccnc2)N1C1CC1` (configuration not stated), the z-score worked out at -0.02.
As for `O=C(CSc1nc2ccccc2n1CCc1ccccc1)N1CCOCC1`, the z-score was found to be 2.47.
The figure for `C=C(C)CN=C1SC(C(=O)Nc2sc3c(c2C(=O)OC)CCC3)C(N)=C1C(N)=O` (configuration not stated) is 0.236.
With `Cc1occc1C(=O)N/N=C/c1cccs1`, the z-score was 0.00925.
Compound `Cc1cccc(C(C)(C)C)c1OCCOCCN1CCCC1` had a z-score of 0.391.
As to `O=C(Nc1ccc2c(c1)OCCO2)c1ccc2nccnc2c1`, the z-score was 0.215.
The value for `CCCCCn1nc(-c2ccccc2)c2nc3ccccc3nc21` was 14.9 (active); that for `CCOc1ccc2nc(/N=C/c3c(C)[nH]n(-c4ccccc4)c3=O)sc2c1` was 13.8 (active).
In the case of `O=C(CNC(=O)c1ccccc1F)NCCOc1ccccc1Cl`, the z-score is -0.065.
Take `CCNC(=O)CN(c1ccc(OC)c(OC)c1)S(=O)(=O)c1ccccc1`: the z-score was -0.11.
In turn, `COc1ccccc1C(O)Cc1nc2ccccc2n1C` (configuration not stated) displayed a z-score of -0.393.
The value for `COC(=O)c1cc2ccsc2n1Cc1cc(=O)n2ccccc2n1` was -0.127; that for `Cn1c(C23CC4CC(CC(C4)C2)C3)n[nH]c1=S` was 0.216.
With `O=C(O)CCn1c(SCc2ccccc2)nc2ccccc21`, the z-score was -0.0963.
In turn, `CC(C)CC(NC(=O)c1ccc(Cl)cc1Cl)C(=O)O` (configuration not stated) yielded a z-score of -0.413.
As for `CCN(CC)C(=O)CSCc1cnn(-c2ccccc2)c1-n1cccc1`, the z-score is 0.216.
The value for `C=C(C)C1CC=C(C)/C(=N/NC(=S)Nc2ccccc2)C1` (configuration not stated) was 2.35; that for `CCCSc1nnc(-c2cnn(-c3ccccc3)c2-n2cccc2)n1C` was -0.0552.
In the case of `CC(C)NC(=S)N/N=C/c1cc(Br)ccc1O`, the z-score is 6.43 (active).
`CC(=O)c1c(C)[nH]c(C(=O)COc2cc(C)cc(C)c2)c1C`: the z-score was 4 (active).
`CCN(C(=O)CSc1cc(-c2ccccc2)c2ccc(OC)cc2n1)C1CCS(=O)(=O)C1` (configuration not stated): the z-score is -0.108.
For `Cc1ccc2[nH]c(=O)c3cc(C(=O)NCCN4CCN(C)CC4)sc3c2c1`, the z-score was 0.666.
For the compound `O=c1c2cc(Cl)ccc2[nH]c(=S)n1Cc1cccs1`, the z-score was 4.2 (active).
The figure for `C=CCOc1cccc(C2/C(=C(/O)c3ccc(Cl)cc3)C(=O)C(=O)N2CCN2CCOCC2)c1` (configuration not stated) is -0.349; for `CCCCNC(=O)/C(C#N)=C/c1ccc(-c2ccc(S(=O)(=O)N3CCOCC3)cc2)o1` it is 0.164.
